Measured values reported in PubChem BioAssay (Tox21).
A number with no mark means an inactive call. Calls come from the whole dose curve.

Biological target: Thyrotropin-releasing hormone receptor (Homo sapiens) (UniProt P34981)
Experiment: qHTS assay to identify small molecule agonists of the thyrotropin-releasing hormone receptor (TRHR) signaling pathway (AID 1346891)
Settings: TRHR-HEK293 calcium fluorescence, agonist mode; series mostly up to 57.6 µM; activation: at the top concentration
Procedure, shortened: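 HEK293 cells expressing TRHR plated 18 h at 37 C/5% CO2, calcium dye-loaded 2 h at 37 C, then compound added (agonist mode); kinetic calcium fluorescence read 3 min at 1 s intervals; 15 concentrations in triplicate.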
% is set by controls: 0 for no effect and ±100 for the full control effect.

Thyrotropin-releasing hormone receptor (Homo sapiens), sequence (P34981 whole entry, looked up): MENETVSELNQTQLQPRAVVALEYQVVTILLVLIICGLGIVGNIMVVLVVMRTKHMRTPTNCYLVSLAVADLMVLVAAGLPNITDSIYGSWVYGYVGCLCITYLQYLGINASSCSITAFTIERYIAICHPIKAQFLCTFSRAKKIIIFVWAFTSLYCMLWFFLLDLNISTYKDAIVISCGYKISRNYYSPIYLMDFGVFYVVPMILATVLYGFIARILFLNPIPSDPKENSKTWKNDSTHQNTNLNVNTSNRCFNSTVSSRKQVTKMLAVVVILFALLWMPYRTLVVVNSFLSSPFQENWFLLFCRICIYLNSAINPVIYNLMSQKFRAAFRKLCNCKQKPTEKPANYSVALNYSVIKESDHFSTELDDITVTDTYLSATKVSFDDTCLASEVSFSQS

SMILES	activation
O=S(=O)(O)c1cc(O)c(O)c(S(=O)(=O)O)c1	0.0682%
O=[N+]([O-])c1cncn1CCN1CCOCC1	-0.568% [at 26.5 µM]
CCOC(=O)OC(C)OC1=C(C(=O)Nc2ccccn2)N(C)S(=O)(=O)c2ccccc21 (stereo unspecified)	-0.0095% [at 26.5 µM]
CC1(C)[C@@H]2CC[C@@]1(C)[C@H](O)C2	-0.992%
CCN[C@H]1C[C@H](C)S(=O)(=O)c2sc(S(N)(=O)=O)cc21	-0.183% [at 26.5 µM]
O=CN(CCO)CCO	-0.119%
